# Test results: the supplement of paper PMC11732987, “Enantioselective OTUD7B fragment discovery through chemoproteomics screening and high-throughput optimisation” (Communications Chemistry, 2025)
# Values without a mark were called inactive.
# Legend:
# Assay in all cases: log2 ratio of Biotin-Ahx-Ub-VS probe labelling (fragment/DMSO); higher = less target engagement (more negative = stronger competition), active = hit call of the paper (q ≤ 0.05, log2 ratio ≤ -1)
# Conditions in all cases: compound concentration: 200 uM; treatment time: 3 h
# USP42 = biological target: T1, USP42 (UniProt Q9H9J4)
# T1 sequence (whole entry): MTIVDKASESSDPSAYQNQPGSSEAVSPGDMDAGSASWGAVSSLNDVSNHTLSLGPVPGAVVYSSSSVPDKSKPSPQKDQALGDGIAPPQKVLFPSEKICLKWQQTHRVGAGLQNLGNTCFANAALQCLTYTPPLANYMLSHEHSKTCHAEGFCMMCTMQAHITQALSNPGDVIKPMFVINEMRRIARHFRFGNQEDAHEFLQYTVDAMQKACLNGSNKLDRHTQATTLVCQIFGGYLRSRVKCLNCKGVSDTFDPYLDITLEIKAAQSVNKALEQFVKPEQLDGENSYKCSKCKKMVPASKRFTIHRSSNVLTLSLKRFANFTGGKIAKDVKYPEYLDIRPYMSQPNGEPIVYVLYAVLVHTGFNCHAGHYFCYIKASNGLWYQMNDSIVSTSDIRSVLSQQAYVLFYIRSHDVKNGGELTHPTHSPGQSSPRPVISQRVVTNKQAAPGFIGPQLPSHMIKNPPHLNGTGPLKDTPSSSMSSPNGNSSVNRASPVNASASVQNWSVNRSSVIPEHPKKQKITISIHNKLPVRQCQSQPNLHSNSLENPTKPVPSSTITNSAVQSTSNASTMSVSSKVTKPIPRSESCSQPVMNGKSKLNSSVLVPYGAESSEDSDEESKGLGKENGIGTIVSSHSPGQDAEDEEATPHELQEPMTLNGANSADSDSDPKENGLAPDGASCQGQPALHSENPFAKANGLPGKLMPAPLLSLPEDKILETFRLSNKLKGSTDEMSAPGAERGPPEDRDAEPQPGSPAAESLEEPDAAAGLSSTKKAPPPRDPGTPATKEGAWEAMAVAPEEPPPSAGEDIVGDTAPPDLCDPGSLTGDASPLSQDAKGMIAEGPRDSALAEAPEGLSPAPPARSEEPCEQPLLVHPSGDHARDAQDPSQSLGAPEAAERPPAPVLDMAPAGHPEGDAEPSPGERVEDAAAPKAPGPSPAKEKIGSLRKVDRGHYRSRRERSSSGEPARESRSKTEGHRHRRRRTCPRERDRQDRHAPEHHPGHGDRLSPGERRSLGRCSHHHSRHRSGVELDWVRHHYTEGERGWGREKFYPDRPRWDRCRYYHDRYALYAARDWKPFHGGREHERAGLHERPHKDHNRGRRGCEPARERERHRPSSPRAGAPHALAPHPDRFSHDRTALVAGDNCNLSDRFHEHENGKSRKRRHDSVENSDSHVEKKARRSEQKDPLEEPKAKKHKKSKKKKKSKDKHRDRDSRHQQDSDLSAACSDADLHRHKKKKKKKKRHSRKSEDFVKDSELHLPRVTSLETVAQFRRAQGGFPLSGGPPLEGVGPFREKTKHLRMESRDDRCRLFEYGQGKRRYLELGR
# In short: (§1)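 The table lists average log2 ratios of fragment over vehicle, from an unpaired t-test on global-median-normalised Spectronaut label-free quantities. Proteins with ≥2 unique peptides were used. Samples were HEK293T lysate (495 µg) treated in triplicate with fragment at 200 µM or vehicle for 3 h, then with Biotin-Ahx-Ub-VS (0.5 µM final) for 1 h, with labelled DUBs NeutrAvidin-enriched and run by diaPASEF LC-MS/MS.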
# USP46 = USP46 (UniProt P62068)
# In short: as §1
# USP47 = biological target: T2, USP47 (UniProt Q96K76)
# T2 sequence (whole entry): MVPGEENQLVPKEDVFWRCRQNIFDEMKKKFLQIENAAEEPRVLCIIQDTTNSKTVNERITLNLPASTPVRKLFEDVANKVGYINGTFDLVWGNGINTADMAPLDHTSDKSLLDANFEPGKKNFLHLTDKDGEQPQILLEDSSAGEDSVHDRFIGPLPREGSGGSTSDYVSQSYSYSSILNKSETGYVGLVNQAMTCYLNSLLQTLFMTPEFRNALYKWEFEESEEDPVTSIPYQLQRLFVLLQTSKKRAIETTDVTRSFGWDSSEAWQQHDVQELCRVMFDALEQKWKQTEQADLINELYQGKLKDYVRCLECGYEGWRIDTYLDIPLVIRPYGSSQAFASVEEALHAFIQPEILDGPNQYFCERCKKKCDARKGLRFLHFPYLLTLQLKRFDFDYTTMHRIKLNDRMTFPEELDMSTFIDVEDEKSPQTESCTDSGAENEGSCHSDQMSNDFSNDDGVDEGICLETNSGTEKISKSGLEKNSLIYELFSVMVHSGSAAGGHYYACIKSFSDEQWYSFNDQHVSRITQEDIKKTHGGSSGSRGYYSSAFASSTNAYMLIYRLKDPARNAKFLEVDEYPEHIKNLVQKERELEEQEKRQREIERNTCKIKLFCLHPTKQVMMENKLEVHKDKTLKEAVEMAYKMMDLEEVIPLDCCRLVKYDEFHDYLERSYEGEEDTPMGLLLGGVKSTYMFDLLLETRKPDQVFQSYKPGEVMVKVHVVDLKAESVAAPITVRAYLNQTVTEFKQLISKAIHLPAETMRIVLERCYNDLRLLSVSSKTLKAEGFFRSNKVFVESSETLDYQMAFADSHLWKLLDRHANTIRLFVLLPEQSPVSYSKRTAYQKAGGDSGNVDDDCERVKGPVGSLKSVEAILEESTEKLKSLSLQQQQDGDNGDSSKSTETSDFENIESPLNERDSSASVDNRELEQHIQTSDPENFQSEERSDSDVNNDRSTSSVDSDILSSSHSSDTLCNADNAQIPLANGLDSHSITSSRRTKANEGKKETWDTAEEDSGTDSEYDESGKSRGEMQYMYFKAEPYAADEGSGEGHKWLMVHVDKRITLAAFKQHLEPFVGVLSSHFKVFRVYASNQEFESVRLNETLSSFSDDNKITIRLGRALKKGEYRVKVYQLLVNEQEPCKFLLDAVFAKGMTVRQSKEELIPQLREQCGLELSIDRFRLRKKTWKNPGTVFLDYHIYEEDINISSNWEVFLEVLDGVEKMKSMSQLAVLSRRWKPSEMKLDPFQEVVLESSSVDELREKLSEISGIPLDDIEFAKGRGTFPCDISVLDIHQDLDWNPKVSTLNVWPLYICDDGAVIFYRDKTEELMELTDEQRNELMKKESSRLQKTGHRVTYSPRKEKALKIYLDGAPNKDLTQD
# In short: as §1
# USP48 = biological target: T3, USP48 (UniProt Q86UV5)
# T3 sequence (whole entry): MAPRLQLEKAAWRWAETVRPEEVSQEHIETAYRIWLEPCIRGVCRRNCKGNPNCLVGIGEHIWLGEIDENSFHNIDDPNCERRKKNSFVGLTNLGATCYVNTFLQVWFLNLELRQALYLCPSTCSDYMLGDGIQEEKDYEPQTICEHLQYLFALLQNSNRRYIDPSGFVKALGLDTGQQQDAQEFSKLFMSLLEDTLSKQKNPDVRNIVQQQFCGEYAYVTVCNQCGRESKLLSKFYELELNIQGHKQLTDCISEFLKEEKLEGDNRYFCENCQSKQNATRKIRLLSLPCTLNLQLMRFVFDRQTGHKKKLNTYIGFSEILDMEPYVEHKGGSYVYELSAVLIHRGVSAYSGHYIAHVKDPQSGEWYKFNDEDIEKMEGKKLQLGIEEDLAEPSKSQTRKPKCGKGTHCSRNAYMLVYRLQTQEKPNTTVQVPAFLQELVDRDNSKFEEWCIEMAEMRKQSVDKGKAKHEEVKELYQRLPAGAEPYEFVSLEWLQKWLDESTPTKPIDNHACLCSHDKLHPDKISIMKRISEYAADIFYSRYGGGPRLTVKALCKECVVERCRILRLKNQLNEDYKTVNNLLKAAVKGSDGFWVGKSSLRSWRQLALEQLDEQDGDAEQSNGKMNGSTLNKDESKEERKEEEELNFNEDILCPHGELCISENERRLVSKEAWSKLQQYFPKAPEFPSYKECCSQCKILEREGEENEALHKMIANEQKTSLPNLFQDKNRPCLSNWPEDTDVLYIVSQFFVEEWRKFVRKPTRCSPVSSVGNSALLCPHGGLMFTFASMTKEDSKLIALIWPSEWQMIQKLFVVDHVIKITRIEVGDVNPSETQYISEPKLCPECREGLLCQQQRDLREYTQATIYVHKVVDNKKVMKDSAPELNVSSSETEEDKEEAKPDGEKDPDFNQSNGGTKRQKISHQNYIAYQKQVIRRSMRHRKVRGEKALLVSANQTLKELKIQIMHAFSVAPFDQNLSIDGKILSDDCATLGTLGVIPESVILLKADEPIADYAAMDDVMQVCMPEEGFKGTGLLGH
# In short: as §1
# USP5 = biological target: T4, USP5 (UniProt P45974)
# T4 sequence (whole entry): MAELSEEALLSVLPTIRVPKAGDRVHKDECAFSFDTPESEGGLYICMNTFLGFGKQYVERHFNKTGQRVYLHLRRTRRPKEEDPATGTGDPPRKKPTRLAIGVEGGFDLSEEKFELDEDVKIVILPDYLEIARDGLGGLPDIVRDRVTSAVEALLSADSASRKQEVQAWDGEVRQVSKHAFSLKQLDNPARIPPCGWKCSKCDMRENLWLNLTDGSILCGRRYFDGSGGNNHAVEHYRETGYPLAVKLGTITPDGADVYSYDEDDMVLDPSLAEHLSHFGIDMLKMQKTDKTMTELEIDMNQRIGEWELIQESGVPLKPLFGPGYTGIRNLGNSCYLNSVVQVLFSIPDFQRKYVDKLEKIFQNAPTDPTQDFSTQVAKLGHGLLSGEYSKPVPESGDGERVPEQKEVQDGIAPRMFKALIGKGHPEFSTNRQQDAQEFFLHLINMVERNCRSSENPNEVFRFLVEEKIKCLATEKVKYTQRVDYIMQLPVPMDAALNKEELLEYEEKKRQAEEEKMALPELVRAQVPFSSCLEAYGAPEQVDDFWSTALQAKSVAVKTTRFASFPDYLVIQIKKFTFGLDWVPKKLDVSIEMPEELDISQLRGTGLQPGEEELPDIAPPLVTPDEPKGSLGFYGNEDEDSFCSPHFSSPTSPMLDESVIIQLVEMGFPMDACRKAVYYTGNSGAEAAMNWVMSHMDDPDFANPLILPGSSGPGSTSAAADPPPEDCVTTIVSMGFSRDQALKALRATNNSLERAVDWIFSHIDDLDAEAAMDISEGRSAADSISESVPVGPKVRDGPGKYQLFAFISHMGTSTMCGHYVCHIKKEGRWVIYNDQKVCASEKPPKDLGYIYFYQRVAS
# In short: as §1
# USP54 = USP54 (UniProt Q70EL1)
# In short: as §1
# USP7 = USP7 (UniProt Q93009)
# In short: as §1
# USP8 = biological target: T5, USP8 (UniProt P40818)
# T5 sequence (whole entry): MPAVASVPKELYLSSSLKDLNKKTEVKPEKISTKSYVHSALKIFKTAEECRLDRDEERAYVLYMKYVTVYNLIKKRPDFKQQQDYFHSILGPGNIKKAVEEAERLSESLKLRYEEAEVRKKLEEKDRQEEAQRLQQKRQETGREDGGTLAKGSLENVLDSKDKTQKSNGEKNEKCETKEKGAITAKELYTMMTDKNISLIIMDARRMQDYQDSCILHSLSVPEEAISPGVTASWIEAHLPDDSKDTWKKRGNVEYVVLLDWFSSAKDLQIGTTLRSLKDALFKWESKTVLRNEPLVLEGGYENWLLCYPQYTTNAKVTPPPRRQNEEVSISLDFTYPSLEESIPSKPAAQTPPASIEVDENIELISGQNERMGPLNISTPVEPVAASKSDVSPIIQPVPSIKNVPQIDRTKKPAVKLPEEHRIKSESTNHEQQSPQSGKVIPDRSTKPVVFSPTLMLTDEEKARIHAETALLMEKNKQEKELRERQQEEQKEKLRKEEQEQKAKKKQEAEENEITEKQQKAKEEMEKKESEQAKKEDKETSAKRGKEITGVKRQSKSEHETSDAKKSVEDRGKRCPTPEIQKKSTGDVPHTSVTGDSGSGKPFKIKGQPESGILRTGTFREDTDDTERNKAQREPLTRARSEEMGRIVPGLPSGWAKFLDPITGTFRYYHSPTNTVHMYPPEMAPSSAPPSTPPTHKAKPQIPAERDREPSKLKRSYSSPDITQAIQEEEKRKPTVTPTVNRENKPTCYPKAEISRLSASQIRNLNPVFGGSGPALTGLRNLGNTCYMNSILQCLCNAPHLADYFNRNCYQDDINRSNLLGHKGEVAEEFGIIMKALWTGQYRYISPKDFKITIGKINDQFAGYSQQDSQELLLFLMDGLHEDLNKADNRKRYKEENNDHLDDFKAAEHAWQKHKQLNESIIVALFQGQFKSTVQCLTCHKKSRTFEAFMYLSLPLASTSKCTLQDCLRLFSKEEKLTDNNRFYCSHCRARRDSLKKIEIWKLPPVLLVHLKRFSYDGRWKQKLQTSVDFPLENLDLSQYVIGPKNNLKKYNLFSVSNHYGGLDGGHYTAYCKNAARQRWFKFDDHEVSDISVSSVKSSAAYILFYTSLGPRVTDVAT
# In short: as §1
# USP9X = USP9X (UniProt Q93008)
# In short: as §1
# UniProt O00487 = biological target: UniProt O00487
# In short: as §1
# Chain of USP54 (Q70EL1 whole entry): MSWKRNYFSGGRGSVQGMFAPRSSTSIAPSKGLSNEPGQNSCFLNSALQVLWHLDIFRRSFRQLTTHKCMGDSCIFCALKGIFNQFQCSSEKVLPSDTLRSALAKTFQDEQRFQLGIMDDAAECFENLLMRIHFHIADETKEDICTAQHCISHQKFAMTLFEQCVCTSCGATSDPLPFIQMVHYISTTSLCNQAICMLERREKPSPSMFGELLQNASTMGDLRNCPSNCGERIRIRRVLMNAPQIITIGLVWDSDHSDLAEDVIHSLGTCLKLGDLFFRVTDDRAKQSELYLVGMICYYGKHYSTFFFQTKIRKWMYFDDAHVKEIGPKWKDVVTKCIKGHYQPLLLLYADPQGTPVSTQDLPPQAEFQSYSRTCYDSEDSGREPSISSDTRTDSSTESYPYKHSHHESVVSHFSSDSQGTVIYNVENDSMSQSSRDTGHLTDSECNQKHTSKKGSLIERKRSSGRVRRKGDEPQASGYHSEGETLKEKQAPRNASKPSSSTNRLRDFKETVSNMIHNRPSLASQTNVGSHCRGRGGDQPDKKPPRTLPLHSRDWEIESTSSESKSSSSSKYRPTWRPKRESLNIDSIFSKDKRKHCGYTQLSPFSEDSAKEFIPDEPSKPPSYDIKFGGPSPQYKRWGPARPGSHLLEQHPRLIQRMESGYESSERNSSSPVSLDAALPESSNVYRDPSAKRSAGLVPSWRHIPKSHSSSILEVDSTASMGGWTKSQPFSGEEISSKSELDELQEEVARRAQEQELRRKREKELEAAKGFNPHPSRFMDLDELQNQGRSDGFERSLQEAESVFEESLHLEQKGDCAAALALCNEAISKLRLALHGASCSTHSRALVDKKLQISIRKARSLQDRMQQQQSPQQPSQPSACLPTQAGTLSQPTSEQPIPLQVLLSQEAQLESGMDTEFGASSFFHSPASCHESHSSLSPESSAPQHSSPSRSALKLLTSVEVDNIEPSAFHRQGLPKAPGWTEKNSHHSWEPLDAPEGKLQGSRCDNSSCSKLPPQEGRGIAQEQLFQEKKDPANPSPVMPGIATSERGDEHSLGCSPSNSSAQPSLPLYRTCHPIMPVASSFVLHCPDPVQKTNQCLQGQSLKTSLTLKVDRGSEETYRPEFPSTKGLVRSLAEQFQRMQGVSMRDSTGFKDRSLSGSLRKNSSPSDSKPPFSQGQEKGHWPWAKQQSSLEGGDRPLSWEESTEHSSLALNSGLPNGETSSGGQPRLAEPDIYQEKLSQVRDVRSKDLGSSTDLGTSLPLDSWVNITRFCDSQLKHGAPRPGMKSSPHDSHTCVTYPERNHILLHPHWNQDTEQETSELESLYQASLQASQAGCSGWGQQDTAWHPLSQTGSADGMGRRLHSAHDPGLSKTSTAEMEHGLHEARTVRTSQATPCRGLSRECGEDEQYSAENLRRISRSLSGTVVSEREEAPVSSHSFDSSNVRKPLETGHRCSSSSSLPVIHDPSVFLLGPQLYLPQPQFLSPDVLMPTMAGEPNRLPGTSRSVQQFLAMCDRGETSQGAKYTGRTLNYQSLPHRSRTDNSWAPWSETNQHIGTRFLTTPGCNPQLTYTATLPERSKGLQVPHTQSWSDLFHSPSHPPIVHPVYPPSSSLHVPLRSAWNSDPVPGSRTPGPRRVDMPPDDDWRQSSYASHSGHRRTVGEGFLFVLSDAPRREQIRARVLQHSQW
# Chain of USP9X (Q93008 whole entry): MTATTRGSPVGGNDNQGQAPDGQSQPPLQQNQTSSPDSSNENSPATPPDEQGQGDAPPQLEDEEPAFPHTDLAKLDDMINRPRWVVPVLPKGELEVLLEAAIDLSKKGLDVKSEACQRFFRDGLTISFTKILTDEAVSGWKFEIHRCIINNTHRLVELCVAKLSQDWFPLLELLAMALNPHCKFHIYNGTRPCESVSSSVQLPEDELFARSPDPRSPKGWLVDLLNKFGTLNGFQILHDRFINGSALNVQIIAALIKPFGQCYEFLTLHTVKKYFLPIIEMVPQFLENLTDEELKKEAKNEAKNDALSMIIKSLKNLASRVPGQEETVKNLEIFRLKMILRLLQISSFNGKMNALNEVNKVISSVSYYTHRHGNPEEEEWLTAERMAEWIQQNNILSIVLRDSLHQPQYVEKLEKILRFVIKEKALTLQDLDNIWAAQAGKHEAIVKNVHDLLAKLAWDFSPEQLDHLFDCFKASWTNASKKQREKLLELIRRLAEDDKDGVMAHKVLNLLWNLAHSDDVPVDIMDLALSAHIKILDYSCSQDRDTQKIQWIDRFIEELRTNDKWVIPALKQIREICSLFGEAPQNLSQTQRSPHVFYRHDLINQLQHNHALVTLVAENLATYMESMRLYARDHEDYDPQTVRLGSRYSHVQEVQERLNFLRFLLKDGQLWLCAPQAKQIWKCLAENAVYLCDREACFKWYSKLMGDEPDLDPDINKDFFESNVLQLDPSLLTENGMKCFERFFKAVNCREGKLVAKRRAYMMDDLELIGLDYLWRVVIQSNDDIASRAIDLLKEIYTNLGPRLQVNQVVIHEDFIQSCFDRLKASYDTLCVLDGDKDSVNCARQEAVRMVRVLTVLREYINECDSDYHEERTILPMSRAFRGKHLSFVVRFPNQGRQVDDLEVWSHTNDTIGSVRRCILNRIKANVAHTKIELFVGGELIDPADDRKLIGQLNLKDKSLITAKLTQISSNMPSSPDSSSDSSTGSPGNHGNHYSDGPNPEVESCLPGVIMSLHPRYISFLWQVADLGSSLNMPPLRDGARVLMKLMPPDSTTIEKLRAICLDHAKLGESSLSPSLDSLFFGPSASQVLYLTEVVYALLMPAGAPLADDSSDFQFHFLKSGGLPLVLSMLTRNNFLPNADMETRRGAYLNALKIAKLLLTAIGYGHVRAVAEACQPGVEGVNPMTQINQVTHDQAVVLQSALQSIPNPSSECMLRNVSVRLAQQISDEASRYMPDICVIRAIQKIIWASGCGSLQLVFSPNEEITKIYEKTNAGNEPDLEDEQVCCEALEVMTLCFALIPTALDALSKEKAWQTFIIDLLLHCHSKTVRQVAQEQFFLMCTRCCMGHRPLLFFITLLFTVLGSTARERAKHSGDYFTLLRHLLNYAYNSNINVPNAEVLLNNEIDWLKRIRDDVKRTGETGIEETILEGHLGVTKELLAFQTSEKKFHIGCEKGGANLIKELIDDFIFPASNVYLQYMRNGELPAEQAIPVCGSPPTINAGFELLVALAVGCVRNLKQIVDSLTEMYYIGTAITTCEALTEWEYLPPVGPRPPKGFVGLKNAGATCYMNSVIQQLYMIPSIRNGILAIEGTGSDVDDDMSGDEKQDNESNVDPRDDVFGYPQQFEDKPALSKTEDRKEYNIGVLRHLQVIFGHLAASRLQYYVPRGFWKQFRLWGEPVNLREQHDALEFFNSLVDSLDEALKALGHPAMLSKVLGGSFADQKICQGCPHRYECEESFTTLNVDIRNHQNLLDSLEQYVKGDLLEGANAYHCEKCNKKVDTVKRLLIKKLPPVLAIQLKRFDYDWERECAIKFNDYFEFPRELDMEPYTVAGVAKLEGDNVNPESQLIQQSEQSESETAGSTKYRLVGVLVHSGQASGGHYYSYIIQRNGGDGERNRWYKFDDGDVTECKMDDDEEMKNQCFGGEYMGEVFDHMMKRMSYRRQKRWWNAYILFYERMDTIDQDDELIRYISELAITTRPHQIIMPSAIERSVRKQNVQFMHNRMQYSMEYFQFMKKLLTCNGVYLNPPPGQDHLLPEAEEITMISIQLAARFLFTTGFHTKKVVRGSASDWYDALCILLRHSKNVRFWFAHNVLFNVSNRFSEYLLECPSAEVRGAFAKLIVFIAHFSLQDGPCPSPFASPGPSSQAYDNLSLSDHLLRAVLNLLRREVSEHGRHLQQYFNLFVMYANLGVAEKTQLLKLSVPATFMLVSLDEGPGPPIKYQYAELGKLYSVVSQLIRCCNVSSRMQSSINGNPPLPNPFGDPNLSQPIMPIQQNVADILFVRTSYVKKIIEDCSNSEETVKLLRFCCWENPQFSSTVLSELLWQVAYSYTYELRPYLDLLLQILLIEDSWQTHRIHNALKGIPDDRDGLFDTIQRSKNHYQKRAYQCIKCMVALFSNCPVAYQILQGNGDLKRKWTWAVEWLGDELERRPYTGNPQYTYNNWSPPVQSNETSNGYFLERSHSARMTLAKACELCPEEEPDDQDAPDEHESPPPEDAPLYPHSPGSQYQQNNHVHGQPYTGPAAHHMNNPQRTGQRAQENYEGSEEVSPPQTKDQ
# Chain of UniProt O00487 (O00487 whole entry): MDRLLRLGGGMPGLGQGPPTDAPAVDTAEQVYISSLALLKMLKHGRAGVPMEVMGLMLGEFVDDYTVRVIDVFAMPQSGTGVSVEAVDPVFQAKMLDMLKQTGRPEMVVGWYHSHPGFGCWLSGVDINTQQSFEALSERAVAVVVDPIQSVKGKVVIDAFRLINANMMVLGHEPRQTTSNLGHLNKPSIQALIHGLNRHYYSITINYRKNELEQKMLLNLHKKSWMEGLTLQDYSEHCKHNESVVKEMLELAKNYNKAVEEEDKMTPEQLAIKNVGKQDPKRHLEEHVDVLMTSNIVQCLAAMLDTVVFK
# Chain of USP46 (P62068 whole entry): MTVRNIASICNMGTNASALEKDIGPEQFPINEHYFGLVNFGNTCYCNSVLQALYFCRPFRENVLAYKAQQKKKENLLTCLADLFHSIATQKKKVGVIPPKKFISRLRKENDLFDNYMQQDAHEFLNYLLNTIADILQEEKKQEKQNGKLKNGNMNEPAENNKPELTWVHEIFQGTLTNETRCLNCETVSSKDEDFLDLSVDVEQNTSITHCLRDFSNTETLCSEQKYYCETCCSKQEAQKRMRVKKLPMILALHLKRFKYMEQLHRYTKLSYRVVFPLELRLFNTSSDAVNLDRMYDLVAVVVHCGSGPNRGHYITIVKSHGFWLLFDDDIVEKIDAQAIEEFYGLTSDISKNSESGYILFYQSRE
smiles,measurement,setting,value
Cn1cc(CN(Cc2ccc(Cl)cc2)C(=O)CCl)cn1,log2 ratio of Biotin-Ahx-Ub-VS probe labelling,USP42,0.553
same,log2 ratio of Biotin-Ahx-Ub-VS probe labelling,USP46,-0.635
same,log2 ratio of Biotin-Ahx-Ub-VS probe labelling,USP47,-1.45 (active)
same,log2 ratio of Biotin-Ahx-Ub-VS probe labelling,USP48,-0.598
same,log2 ratio of Biotin-Ahx-Ub-VS probe labelling,USP5,0.00584
same,log2 ratio of Biotin-Ahx-Ub-VS probe labelling,USP54,-0.648
same,log2 ratio of Biotin-Ahx-Ub-VS probe labelling,USP7,-3.08 (active)
same,log2 ratio of Biotin-Ahx-Ub-VS probe labelling,USP8,0.0316
same,log2 ratio of Biotin-Ahx-Ub-VS probe labelling,USP9X,-0.441
same,log2 ratio of Biotin-Ahx-Ub-VS probe labelling,UniProt O00487,0.0261
